PubChem BioAssay

Key:
[1] = system: Human papillomavirus type 1a protein E7 (residues 44-93); experiment: small molecules binding HPV E7 44-93 – biochemical, small-molecule microarray, residues 44-93, 635 nm fluorescence, primary screen (AID 1108); conditions: fluorescence 635 nm, higher = more signal;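 further: E7 fragment applied at 1 µg/mL in TBST for 1 h at 4 C; score combines spot fluorescence with its signal to noise ratio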
[2] = hepatitis C replication reporter changes, two-sided – Huh7 cells, luciferase reporter, HCV replication inhibitor project, primary screen (AID 1109); conditions: Huh7 HCV replicon luciferase reporter, 48 h; higher = more signal;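 further: huh7 hepatoma cells harbouring a luciferase neomycin HCV replicon reporter; luciferase luminescence as measure of HCV replicon replication; test concentration not given here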
[3] = target: Left-right determination factor 2 (Homo sapiens) (UniProt O00292); experiment: small molecules binding LEFTY2 protein – biochemical, small-molecule microarray, 635 nm fluorescence scan, primary screen (AID 1110); conditions: higher = more signal
Sequence of Left-right determination factor 2 (Homo sapiens) (O00292 whole entry, looked up): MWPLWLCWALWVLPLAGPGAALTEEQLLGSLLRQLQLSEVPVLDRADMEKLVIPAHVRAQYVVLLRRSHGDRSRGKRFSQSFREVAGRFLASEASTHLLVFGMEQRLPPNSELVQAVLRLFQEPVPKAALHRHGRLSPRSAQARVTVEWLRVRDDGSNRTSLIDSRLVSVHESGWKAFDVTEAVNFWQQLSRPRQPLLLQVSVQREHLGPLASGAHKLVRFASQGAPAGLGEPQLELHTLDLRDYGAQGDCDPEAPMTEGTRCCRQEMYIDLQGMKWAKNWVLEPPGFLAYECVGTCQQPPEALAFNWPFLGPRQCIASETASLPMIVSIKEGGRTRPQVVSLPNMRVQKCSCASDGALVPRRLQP

[4] = target: Calmodulin-1 (Homo sapiens) (UniProt P0DP23); experiment: small molecules binding calmodulin-1 with EGTA – biochemical, small-molecule microarray, Cy5-labelled CALM1, profiling panel (AID 1111); conditions: Cy5-CALM1 binding fluorescence, higher = more signal;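 further: labelled calmodulin applied in Tris saline Tween buffer holding calcium plus EGTA and DTT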
[5] = target: Calmodulin-1 (Homo sapiens) (UniProt P0DP23); experiment: small molecules binding Ca-loaded calmodulin-1 – biochemical, small-molecule microarray, Cy5-labelled CALM1, plus calcium, artefact control for SMM control-protein annotation, profiling panel (AID 1112); conditions: Cy5-CALM1 binding fluorescence, higher = more signal;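 further: score merges spot fluorescence with signal to noise from triplicate slides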
[6] = probe aWnt5a binding to arrayed compounds – biochemical, biotinylated probe, 635/667 nm fluorescence, primary screen (AID 1113); conditions: small-molecule microarray, higher = more signal;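 further: score merges 667 nm fluorescence intensity with signal-to-noise per printed feature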
[7] = probe aShh binding to arrayed compounds – biochemical, biotinylated probe, 635/667 nm fluorescence, primary screen (AID 1114); conditions: small-molecule microarray, higher = more signal;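 further: probe is biotin-labelled aShh protein from a stem cell growth factor screen; measures binding of labelled protein to compounds printed on the slide; score merges feature fluorescence at 667 nm with signal-to-noise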
[8] = probe aNog binding to arrayed compounds – biochemical, biotinylated probe, 635/667 nm fluorescence, primary screen (AID 1115); conditions: small-molecule microarray, higher = more signal;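 further: probe is biotinylated aNog protein used at 0.15 µg/mL for 1 h at 4 C; z-score combines 667 nm fluorescence of each spot with its signal to noise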
[9] = target: Torsin-1A-interacting protein 1 (Homo sapiens) (UniProt Q5JTV8); experiment: compound microarray binding of lysate hLAP1 – cell lysate, small-molecule microarray, COS7 lysate, 635/667 nm fluorescence, primary screen (AID 1116); conditions: 635 nm fluorescence, higher = more signal
Sequence of Torsin-1A-interacting protein 1 (Homo sapiens) (Q5JTV8 whole entry, looked up): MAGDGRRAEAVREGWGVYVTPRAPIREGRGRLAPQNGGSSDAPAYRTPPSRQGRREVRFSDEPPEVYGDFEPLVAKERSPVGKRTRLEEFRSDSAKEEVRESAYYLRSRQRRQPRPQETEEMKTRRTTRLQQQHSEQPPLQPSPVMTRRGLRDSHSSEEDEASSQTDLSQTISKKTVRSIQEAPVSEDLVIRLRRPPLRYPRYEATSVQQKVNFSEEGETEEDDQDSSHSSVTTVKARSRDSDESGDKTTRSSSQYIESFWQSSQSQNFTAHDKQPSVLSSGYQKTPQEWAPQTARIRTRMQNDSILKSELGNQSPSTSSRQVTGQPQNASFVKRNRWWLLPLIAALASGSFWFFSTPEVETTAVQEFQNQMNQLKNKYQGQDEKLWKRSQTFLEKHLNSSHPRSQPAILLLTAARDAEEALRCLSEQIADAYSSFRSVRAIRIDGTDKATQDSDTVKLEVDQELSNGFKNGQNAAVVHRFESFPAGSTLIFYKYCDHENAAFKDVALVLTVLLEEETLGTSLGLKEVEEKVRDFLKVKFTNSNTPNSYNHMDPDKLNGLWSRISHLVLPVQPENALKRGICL

[10] = target: Alpha-bungarotoxin (Bungarus multicinctus) (UniProt P60615); experiment: compounds binding labelled alpha-BTX control protein – biochemical, small-molecule microarray, Alexa647 label, 635/667 nm fluorescence, artefact control for SMM control protein annotation, profiling panel (AID 1117); conditions: alpha-BTX-A647 binding fluorescence, higher = more signal
Sequence of Alpha-bungarotoxin (Bungarus multicinctus) (P60615 whole entry, looked up): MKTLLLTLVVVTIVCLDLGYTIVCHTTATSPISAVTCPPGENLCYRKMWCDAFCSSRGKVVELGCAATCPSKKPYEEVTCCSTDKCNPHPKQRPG

Row | Structure (SMILES) | composite z-score [1] | z-score [2] | composite z-score [3] | composite z-score [4] | composite z-score [5] | composite z-score [6] | composite z-score [7] | composite z-score [8] | composite z-score [9] | composite z-score [10]
1 | CC(=O)OC[C@H]1O[C@@H](ON=C(C)CCC(=O)OC[C@H]2O[C@H](C#Cc3ccccc3)C=C[C@@H]2Oc2ccc(C)cc2)[C@H](OC(C)=O)[C@@H](OC(C)=O)[C@@H]1OC(C)=O | 1.18 | -1.2 | 0.713 | 0.49 | -0.304 | -0.0735 | -0.0769 | -0.156 | 0.415 | -0.0285
2 | O=C1[C@H]2[C@H]3[C@H](O)[C@H](O)CC(=NOCc4ccccc4)[C@@H]3CC[C@H]2C(=O)N1c1cccc(Oc2ccccc2)c1 | 1.32 | 0.0134 | -0.0065 | -0.0299 | -0.699 | -0.096 | 0.0639 | 0.0051 | 0.902 | 0.626
3 | COC(=O)CC=C[C@@H](C)[C@@H](C=NOC[C@@H](O)COCc1ccco1)OC | 0.134 | 0.674 | 0.999 | -0.809 | -2.21 | -0.172 | -0.243 | -0.353 | 0.329 | -0.741
4 | CCN1C(=O)[C@H]2[C@H]3[C@H](O)[C@H](O)CC(=NOC[C@@H](O)[C@H]4O[C@@H]5OC(C)(C)O[C@@H]5[C@H]4O)[C@@H]3CC[C@H]2C1=O | -0.629 | -0.299 | 0.484 | -0.154 | -0.324 | -0.096 | -0.0289 | -0.0733 | -0.209 | 0.0203
5 | CCN1C(=O)[C@H]2[C@H]3[C@H](O)[C@H](O)CC(=NOCC[C@@H]4C=C[C@H](OC(C)=O)[C@@H](COC(C)=O)O4)[C@@H]3CC[C@H]2C1=O | -0.263 | -1.04 | 0.736 | -0.207 | -0.225 | 0.0102 | 0.0899 | 0.029 | -0.359 | 0.391
6 | C[C@H]1CC[C@H]2C(=O)OC(COc3ccc(C(C)(C)C)cc3)CN2[C@@H]1c1ccc(Br)cc1 (stereo not given in full) | 1.1 | 1.1 | 0.0037 | 0.464 | 0.14 | -0.277 | -0.0709 | -0.111 | 0.0437 | 0.319
7 | CC(CCC(=O)OC[C@H]1O[C@H](C#Cc2ccccc2)C=C[C@@H]1Oc1ccc(C)cc1)=NOC(C)CN1CCCCc2nc(C)c(C)cc21 (stereo not given in full) | 0.686 | -1.17 | -0.132 | -0.19 | 0.571 | -0.197 | -0.0626 | -0.257 | -0.0043 | 1.53
8 | C[C@H]1CC[C@H]2C(=O)O[C@H](CO)CN2[C@@H]1c1ccc(Br)cc1 | 0.33 | -0.0002 | 0.217 | -0.25 | -0.445 | -0.213 | -0.276 | -0.234 | -0.138 | 0.126
9 | COC(=O)CC=C[C@@H](C)[C@@H](C=NOC(C)CN1CCCc2nc(C)c(C)cc21)NS(=O)(=O)c1ccc(C)cc1 (stereo not given in full) | 1.09 | -1.05 | 0.817 | -0.481 | -0.56 | -0.0758 | 0.213 | -0.0172 | 0.232 | -0.0193
10 | OC[C@H]1O[C@H](C#Cc2ccccc2)C=C[C@@H]1O | 0.0191 | -0.125 | 0.484 | -0.12 | -0.644 | 0.0251 | 0.0141 | -0.0125 | -0.0177 | 0.42
11 | CC(C)=CCCC(C)=CCON=C1C[C@@H](O)[C@@H](O)[C@@H]2[C@@H]3C(=O)N(Cc4ccc5c(c4)OCO5)C(=O)[C@@H]3CC[C@H]12 | 1.38 | -1.45 | 0.546 | -0.588 | -1.11 | -0.0346 | -0.2 | -0.28 | 0.142 | 0.168
12 | O=C1CCCC=C1C(O)c1ccc([N+](=O)[O-])cc1 (stereo not given) | -0.607 | -0.67 | 0.387 | -0.79 | -0.499 | -0.101 | -0.288 | -0.489 | 0.315 | -0.237
13 | CC(=O)OC[C@H]1O[C@H](C#CCC2CCCCC2)C=C[C@@H]1OC(C)=O | 1.12 | -2.57 | 0.992 | 0.235 | -0.26 | -0.154 | 0.194 | 0.129 | 0.471 | 0.36
14 | CC(CCN1CCCCc2nc(C)c(C)cc21)=NO[C@@H](C)c1cc(-c2c(C)cc(C)cc2C)no1 | -0.384 | -1.56 | -0.747 | -0.901 | -0.891 | -0.152 | -0.221 | -0.298 | 0.0623 | -0.664
15 | CN1CCc2nc(-c3ccccc3)c(-c3ccccc3)cc2C1 | 0.321 | 0.179 | 0.47 | -0.174 | -0.414 | -0.0239 | 0.204 | -0.287 | 0.269 | 0.127
16 | Cc1ccc2[nH]c3nc(CCCn4ccnc4-c4ccccc4)nnc3c2c1 | 0.0596 | -0.544 | 0.635 | 0.308 | -1.02 | -0.101 | 0.191 | -0.344 | 0.666 | 0.335
17 | CCN(CC)CC(O)CN1CCCCc2nc(C)c(C)cc21 (stereo not given) | -0.0592 | 0.932 | 0.31 | -0.397 | -0.125 | -0.129 | -0.138 | -0.0137 | 0.579 | 0.695

Row | Structure (SMILES) | composite z-score [1] | z-score [2] | composite z-score [3] | composite z-score [4] | composite z-score [5] | composite z-score [6] | composite z-score [7] | composite z-score [8] | composite z-score [9] | composite z-score [10]
18 | O=C1[C@H]2[C@H]3[C@H](O)[C@H](O)CC(=NO[C@@H]4O[C@H](CO)[C@@H](O)[C@H](O)[C@H]4O)[C@H]3CC[C@H]2C(=O)N1c1ccc(F)cc1F | 0.491 | 0.29 | 0.382 | -0.466 | -1.2 | -0.0088 | 0.178 | -0.273 | -0.267 | 0.184
19 | C[C@@H]1CC[C@H]2C(=O)O[C@@H](COc3ccc(C(C)(C)C)cc3)CN2[C@H]1c1ccc(Br)cc1 | 0.269 | -0.157 | 0.193 | -0.543 | -0.229 | -0.0704 | -0.214 | 0.0762 | 0.0021 | 0.315
20 | COc1ccc(COC(=O)NN=C2C[C@@H](O)[C@@H](O)[C@@H]3[C@@H]4C(=O)N(Cc5ccccc5)C(=O)[C@@H]4CC[C@@H]23)cc1 | 0.183 | 0.605 | 0.379 | -0.234 | -0.515 | -0.128 | 0.0278 | -0.216 | 0.0762 | -0.125
21 | CC(C)CON=C1C[C@@H](O)[C@@H](O)[C@@H]2[C@@H]3C(=O)N(C(C)(C)C)C(=O)[C@@H]3CC[C@@H]12 | -0.219 | -0.851 | 1.1 | -1.39 | -2.27 | -0.178 | -0.229 | -0.158 | 0.0031 | -0.718
22 | CCCNC(=O)OC[C@H]1O[C@H](CCON=C2C[C@@H](O)[C@@H](O)[C@@H]3[C@@H]4C(=O)N(CC)C(=O)[C@@H]4CC[C@@H]23)C=C[C@@H]1Oc1ccc(OC)cc1 | 0.938 | -1.33 | 0.928 | 0.0716 | -0.795 | -0.141 | 0.531 | 0.084 | -0.0137 | 0.512
23 | O=C(NN=C1C[C@@H](O)[C@@H](O)[C@@H]2[C@@H]3C(=O)N(Cc4ccccc4)C(=O)[C@@H]3CC[C@H]12)OCc1ccccc1 | -0.401 | 0.0011 | 0.524 | -0.293 | -0.406 | -0.124 | -0.2 | 0.0313 | 0.305 | -0.016
24 | C=C(C)C(=O)OC[C@H]1CN2[C@@H](CC[C@@H](C)[C@@H]2c2ccc(Br)cc2)C(=O)O1 | 0.33 | 1.25 | 0.373 | -0.562 | -0.395 | -0.178 | -0.0553 | -0.353 | -0.273 | 0.534
25 | CC(=O)OC[C@H]1O[C@H](CC=NOC(C)CN2CCCCc3nc(C)c(C)cc32)C=C[C@@H]1OC(C)=O (stereo not given in full) | 1.11 | -0.339 | 1.08 | -0.208 | -0.745 | 0.0044 | -0.179 | 0.0805 | 0.556 | 0.971
26 | C[C@@H]1CC[C@H]2C(=O)O[C@@H](CN=[N+]=[N-])CN2[C@H]1c1ccc(Br)cc1 | 1.23 | -4.98 | 0.672 | 0.169 | -0.425 | -0.262 | -0.32 | -0.571 | 0.0942 | 0.601
27 | CC(=O)OC[C@H]1O[C@H](CCON=C(C)CCN2CCCc3nc(C)c(C)cc32)C=C[C@@H]1OC(C)=O | 1.33 | -0.186 | 0.686 | -0.191 | -0.947 | -0.0229 | -0.138 | 0.189 | 0.489 | 0.133
28 | CO[C@@H]1COC(=O)[C@H](COCc2ccccc2)NC(=O)CC=C[C@@H](C)[C@H](OC)COC(=O)[C@@H](C)NC(=O)CC=C[C@H]1C | -0.747 | -0.536 | 0.583 | -1.78 | -2.61 | -0.18 | 0.0062 | -0.643 | 0.343 | -1.31
29 | CO[C@H]1C[C@@H]2C[C@H](O)CC(CC(=O)O[C@@H](C=CCC(C)C)C[C@@H]3CC[C@H](C)[C@@H](C1)O3)O2 | 1.27 | -0.763 | 0.748 | -0.126 | -0.468 | -0.0194 | 0.0815 | -0.447 | 0.536 | 1.63
30 | CCO[C@H](c1cc(OC)cc([N+](=O)[O-])c1OC)[C@H](C)[C@@H](OC)[C@H](C)C=CCC(=O)OC | 0.488 | 0.899 | -0.0609 | 0.379 | -0.103 | -0.0383 | -0.138 | -0.445 | -0.0844 | 0.696
31 | CO[C@H]1COC(=O)CCC[C@H](C)[C@H](OC)COC(=O)CC=C[C@@H]1C | -1.46 | -1.34 | 0.804 | -0.294 | -1.2 | -0.156 | -0.138 | -0.258 | 0.307 | -0.0936
32 | CON=C[C@@H](OC)[C@H](C)C=CCC(=O)OC | -1.72 | -0.337 | 0.262 | -0.491 | -0.476 | -0.0573 | 0.0952 | -0.296 | 0.447 | -0.023
33 | CC(CCN1CCCc2nc(C)c(C)cc21)=NOC[C@@H](O)COCc1ccco1 | -2.03 | -0.62 | 1.73 | 0.264 | -2.31 | 0.937 | 2.26 | 1.75 | 2.57 | 1.94
